Assay results from PubChem BioAssay.

Assay: growth of efflux-deficient E. coli DRC39 – strain DRC39, OD650, 24 h, E. coli filamentation inducers, primary screen (AID 1178);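 also: growth measured as culture turbidity by optical density at 650 nm; test concentration not given here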
Details: E. coli DRC39 acrAB, higher = more signal, called active from +8 up or from −8 down

z-score, inactive:
C=CCNC(=O)[C@H]1[C@@H]2C(=O)O[C@@H](c3ccccc3)[C@@H](c3ccccc3)N2[C@@H](c2ccc(O)cc2)[C@]12C(=O)Nc1ccc(C#CC3=CCCCC3)cc12 0.322
CN(C)C(=O)[C@]1(Cc2ccccc2CN=[N+]=[N-])N=C(c2ccc(OCCCO)cc2)O[C@@H]1c1ccccc1N=[N+]=[N-] 0.377
COCCn1c(C(=O)N2CCCC2)cc2c1C[C@H]1CN(C(=O)c3ccccc3)[C@@](Cc3ccccc3)(C(=O)OC)[C@@H]21 -0.16
CCCC[C@@H](O)C1=C(COC)Cn2c(=O)n(-c3ccccc3)c(=O)n2[C@H]1CO 1.15
CN(C)C(=O)[C@]1(Cc2ccccc2)N=C(c2ccc(OCCCO)cc2)O[C@@H]1c1ccccc1 -0.809
COc1ccc([Si](C)(C)[C@H]2[C@H](CCO)O[C@@]3(C(=O)N(Cc4ccc(N5CCOC5=O)cc4)c4ccccc43)[C@@H]2C)cc1 1.32
C=CCC(OC(C)=O)[C@@H]1[C@@H](N(Cc2cccc3ccccc23)C(=O)c2ccc(-c3ccccc3)cc2)c2cc(OCCCO)ccc2N1C(=O)c1ccc2ccccc2n1 (stereo not given in full) -0.267
C=CC[C@@]1(C(=O)O)N=C(c2ccc(OCCCO)cc2)O[C@@H]1c1ccccc1CN=[N+]=[N-] 0.8
COC(=O)c1c(CC[C@@H](CO)NC(=O)N[C@@H](Cc2ccccc2)Cn2cc(-c3cncn3C)nn2)oc(C(C)=O)c1C(=O)OC 0.681
COC(=O)Cn1c(C(=O)N(C)C)cc2c1C[C@H]1CN(C(=O)c3ccccc3)[C@@](Cc3ccc(OC)cc3)(C(=O)OC)[C@@H]21 -0.552
CCCC=C(CCC)[C@@H](NS(=O)(=O)c1ccc(Cl)cc1)c1ccccc1 -0.558
COc1ccc(CCNC(=O)[C@@H]2c3ccccc3C(=O)N(CC34CC5CC(CC(C5)C3)C4)[C@H]2c2ccc(CO)cc2)cc1 0.517
NC(=O)N1C(=O)C2C(C1=O)C1C=C(CCCO)C2C(c2ccc(CN3CCCC3)cc2)N1Cc1cccc(OC(F)(F)F)c1 (stereo not given) -0.385
COc1ccc([Si](C)(C)[C@H]2[C@H](CCn3cc([C@H](O)c4ccccc4)nn3)O[C@@]3(C(=O)N(c4ccccc4)c4ccccc43)[C@@H]2C)cc1 0.346
CCCC=C(CCC)[C@@H](NC(=O)c1ccccc1)c1ccc(C(=O)OC)cc1 -0.634
